# In the library only some 2.9% were active in any assay of this set; here they are far more common.
# pPAFAH inh: pPAFAH (human) enzyme inhibition. recombinant pPAFAH, FP-rhodamine probe fluorescence polarization. inhibition, % at 3.39 µM. 330,000 tested, 1.5% active;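 active = inhibition above the mean inhibition across the screen plus 3 SD, cut at about 25% in these data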;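 also: inhibitors block binding of the rhodamine activity-based probe so polarization drops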
# PAFAH2 FP inh: inhibitors of human PAFAH2; inhibition, % at 3.39 µM; 340,000 tested, 0.99% active; recombinant PAFAH2, FP-rhodamine activity probe, fluorescence polarization;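 active = inhibition above the mean over all tested compounds plus 3 SD, cut at about 30% in these data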;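 also: inhibitors block probe labeling of enzyme so polarization drops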
# PME-1 primary: blocks human protein phosphatase methylesterase 1 | Q9Y570 | recombinant PME-1, FP-Rh probe fluorescence polarization | inhibition, % at 5.9 µM | 320,000 tested, 0.53% active;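 active = inhibition above the campaign mean of all compounds plus 3 SD, cut at about 26% in these data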;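 also: competitive labeling of PME-1 active site by serine hydrolase directed probe; inhibitors block probe labeling so polarization falls and inhibition rises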
# Target sequence (Q9Y570 whole entry, looked up): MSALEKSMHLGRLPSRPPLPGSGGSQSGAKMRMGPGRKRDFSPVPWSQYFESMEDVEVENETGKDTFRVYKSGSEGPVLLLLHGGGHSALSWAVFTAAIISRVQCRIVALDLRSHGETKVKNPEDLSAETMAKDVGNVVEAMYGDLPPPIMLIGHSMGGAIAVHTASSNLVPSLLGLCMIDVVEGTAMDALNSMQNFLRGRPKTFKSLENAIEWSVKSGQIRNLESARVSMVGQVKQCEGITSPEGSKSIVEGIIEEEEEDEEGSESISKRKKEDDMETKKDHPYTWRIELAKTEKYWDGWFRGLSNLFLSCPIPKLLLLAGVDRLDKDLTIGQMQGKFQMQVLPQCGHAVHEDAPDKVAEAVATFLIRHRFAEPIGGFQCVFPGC
# PAFAH1B2 FP inh: PAFAH1B2 (human) inhibition. P68402. 340,000 tested, 1.2% active. inhibition, % at 3.39 µM. recombinant PAFAH1B2, FP-rhodamine activity probe, fluorescence polarization;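 active = inhibition above the mean of all tested compounds plus 3 SD, cut at about 24% in these data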
# Fam108B counter: blocks mouse Fam108B hydrolase in RBBP9 counter-screen; recombinant Fam108B, FP-Rh probe fluorescence polarization; inhibition, % at 9.51 µM; 300,000 tested, 0.33% active; AID 1947;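 active = inhibition above the screen mean inhibition plus 3 SD, computed separately per campaign, cut at about 18% in these data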;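 also: inhibitors lower polarization as less probe binds the enzyme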
# PAFAH1B3 inh: PAFAH1B3 (human) inhibition; 340,000 tested, 0.28% active; inhibition, % at 3.39 µM; AID 492972; Q15102; recombinant PAFAH1B3, FP-rhodamine probe, fluorescence polarization;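 active = inhibition above the screen-wide average of all tested compounds plus 3 SD, cut at about 25% in these data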
# A number is an active result; 0 = inactive; - = no result given.
SMILES,pPAFAH inh,PAFAH2 FP inh,PME-1 primary,PAFAH1B2 FP inh,Fam108B counter,PAFAH1B3 inh
Cc1ccc(OCC(=O)NCCC2=CCCCC2)cc1,0,0,0,0,0,0
CCC1=NN2C(=N)/C(=C\c3ccc(SCc4ccco4)o3)C(=O)N=C2S1,0,0,0,0,0,0
Cc1nn(-c2ccccc2)c2nc(N)c(C#N)c(-c3ccc(O)c(O)c3)c12,31,0,0,0,0,32
CCc1ccc(N(CC(=O)NC2CCCCC2)C(=O)CCC(=O)Nc2ccccn2)cc1,0,0,0,0,0,0
O=C(COC(=O)c1ccccn1)NCc1ccccc1Cl,0,0,0,0,0,0
Cc1ccc(C)c(S(=O)(=O)N2CCN(C(=O)c3ccc(N4CCCC4)c([N+](=O)[O-])c3)CC2)c1,25.4,0,0,0,0,0
O=C(COC(=O)c1c[nH]c(=O)[nH]c1=O)Nc1ccccc1Br,0,0,0,0,0,0
COc1cccc(C(=O)Nc2ccc3nc(N4CCN(c5ncccn5)CC4)cc(C)c3c2)c1OC,82,-,0,-,0,-
O=S(=O)(c1ccc(Cl)cc1)N1CCN2CCCC2C1 (stereo not given),0,0,0,27,0,0
COc1cccc(S(=O)(=O)Nc2ccc3c(c2)OCCO3)c1,-,0,-,0,-,0
C/C=C/c1ccc(OCCOc2cc(C=O)ccc2OC)c(OC)c1,28,0,0,0,0,0
COc1cc(CC(=O)OCC(=O)c2c[nH]c3ccccc23)cc(OC)c1OC,0,0,0,0,-,0
O=C(COC(=O)c1ccc(Cl)c(Cl)c1)NC1CCCC1,34,58,0,0,0,0
Cc1nnc2ccc(-c3ccc(NS(=O)(=O)c4ccc(Cl)s4)cc3)nn12,26,0,0,0,-,0
CC(C)(C)c1ccc(C(=O)/C=C2\NC(=O)CS2)cc1,0,0,0,0,0,0
COc1cccc(CNC(=O)CCN2C(=O)[C@@H]3Cc4ccccc4CN3C2=O)c1,0,0,0,0,0,0
COc1ccc(NS(=O)(=O)c2ccc(NC(=O)c3ccccn3)cc2)cc1,0,0,0,0,-,0
CCCC(=O)Nc1ccc(C(N)=O)cc1,0,0,0,0,0,0
O=C(COC(=O)/C=C/c1cccs1)Nc1nc(-c2ccccc2)cs1,0,0,0,0,0,0
Cc1cccc(NC(=S)NNC(=O)c2csc3c2CCCC3)c1,26,0,0,0,0,0
O=C(COC(=O)c1cc([N+](=O)[O-])ccc1N1CCOCC1)Nc1c(Cl)cccc1C(F)(F)F,0,0,0,0,0,0
Cc1ccc(CS(=O)(=O)Cc2ccc(C(=O)NCc3ccco3)o2)cc1,33.9,0,0,0,0,0
CSc1cccc(NC(=O)NNC(=O)C2CCN(S(=O)(=O)N(C)C)CC2)c1,0,0,0,0,0,0
S=c1[nH]nc(-c2ccco2)n1/N=C/c1cccc(Cl)c1Cl,0,0,0,0,0,0
Cc1ccc(S(=O)(=O)N2CCN(C(=O)CSc3ccc(F)cc3)CC2)cc1,0,0,0,26.2,0,0
SMILES,pPAFAH inh,PAFAH2 FP inh,PME-1 primary,PAFAH1B2 FP inh,Fam108B counter,PAFAH1B3 inh
CC(C)OCCOc1ccc2oc(-c3ccco3)cc(=O)c2c1,0,0,0,0,0,0
O=C(NCC1COCCO1)c1cc(COc2ccc(F)cc2F)on1 (stereo not given),0,0,0,0,0,0
Cc1[nH]n(C(N)=S)c(=O)c1N=Nc1ccc([N+](=O)[O-])cc1Cl,-,0,-,0,-,0
CCC(c1ccccc1)c1nc(-c2ccccn2)no1 (stereo not given),0,0,0,27,0,0
NC(=O)C1CCCN(S(=O)(=O)c2ccc(Br)cc2)C1 (stereo not given),0,0,0,28,0,0
CC(=O)Nc1ccc(Nc2cc(C(C)C)nc3c(-c4ccccc4)c(C)nn23)cc1,0,0,0,0,0,0
CC(C)(C)n1cnc2cc(NCc3ccc(Br)cc3)ccc21,0,0,0,34,0,0
O=C(OCC(=O)N1CCCCC1)c1cccs1,0,0,-,0,-,0

# Compound activity as filed in PubChem BioAssay.
